# In the supplement of paper PMC3334620:
# In all, about 33,000 sequences were measured (“E-score (-0.5 to 0.5)”: median about -0.04, highest 2% from about 0.36 on). The entries come from a sample that favours the highest values as a whole.
# Target: T1, Hmlalpha2 (UniProt P0CY09)
# T1 sequence: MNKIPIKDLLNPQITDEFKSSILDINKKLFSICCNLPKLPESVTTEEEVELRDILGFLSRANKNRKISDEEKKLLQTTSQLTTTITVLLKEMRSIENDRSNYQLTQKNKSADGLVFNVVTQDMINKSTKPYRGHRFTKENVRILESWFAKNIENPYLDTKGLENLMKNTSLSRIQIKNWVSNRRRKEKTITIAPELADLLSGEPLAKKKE
# Test: PBM E-score (8-mer binding enrichment) (E-score (-0.5 to 0.5)); higher = stronger / more preferred TF binding
# Conditions: protein concentration: 200 nM; construct: GST-full length
# Procedure, shortened: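 Yeast transcription factors, full-length or as DNA-binding domains, were expressed with a GST tag using PURExpress in vitro transcription/translation. At about 100-200 nM they were applied to universal all-10-mer Agilent arrays, double-stranded by primer extension on fresh or once-stripped slides. Fluorescent anti-GST detected bound protein, and masliner normalised the scans. E-scores for ungapped eight-base words, pooled with reverse complements, came from the Universal PBM Analysis Suite.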
row,Sequence,PBM E-score
1,AGAAGGCC,-0.213
2,ATACTCCG,-0.0161
3,GTTTCAGA,-0.0374
4,CCTATGTA,0.433
5,GACCGTCC,-0.302
6,AGCCCTGA,-0.0785
7,AGCATTGA,-0.135
8,CTCAGAAG,-0.215
9,ACACGCGC,0.304
10,TAATAACA,0.387
11,AAGCGTGT,0.371
12,GTTTGACA,0.303
13,AATCTACT,0.098
14,GCACGGAC,-0.0335
15,ACGGGACT,-0.101
16,CCATGCGG,-0.12
17,GAGTGTAC,0.0265
18,CACGTAAG,0.244
19,CGCGGCCC,-0.135
20,ATCCTCCA,-0.166
21,CAATACAG,0.0335
22,CCTGTGTA,0.43
23,GTAAAAAA,0.286
24,ACCTAGCC,-0.205
25,GAACATGC,0.272

row,Sequence,PBM E-score
1,AGGTCGGA,-0.164
2,CGTGTTAC,0.41
3,AATGTAGG,0.0581
4,AGGTAAAC,0.26
5,TGCCTACA,0.0851
6,AACGTGTG,0.233
7,GTGATGTA,0.382
8,ACCGACTG,-0.317
9,GTGTGTTA,0.435
10,CGTTAGGA,0.0405
11,CATGTAGA,0.472
12,ATGGGAAT,0.0681
13,GATAAGAC,-0.0897
14,CTACATGC,0.429
15,CGCCACAG,-0.0887
16,AGTATGTG,0.115
17,ATTTCTAC,0.234
18,GATAAACA,0.212
19,TAGGTGGA,-0.0803
20,AACATGCA,0.417
21,ATTTGCTG,0.024
22,ACCCGAGA,-0.255
23,CTATGCTC,-0.27
24,CTGCCAGA,-0.232
25,AGACTCGA,-0.211

row,Sequence,PBM E-score
1,CCCTTGTA,0.328
2,CGTTACAA,0.318
3,CGCATTAG,-0.105
4,GTTACATA,0.421
5,AATGTAAG,0.294
6,GTTTCCCA,-0.0865
7,AACACGAT,0.439
8,CTGCCTGC,-0.252
9,CTTCAAAC,-0.0259
10,ATATTCTG,0.00643
11,CTTATGTC,0.117
12,GTGAAGAA,0.181
13,GAACCACA,0.0162
14,AGTGTTGA,0.238
15,ACTATGTC,0.165
16,CAACACGC,0.367
17,ATGTAAAG,0.473
18,CGACTTTA,0.134
19,CTAAACAC,0.296
20,GCCGAGCC,-0.127
21,AGGTAAGA,-0.0177
22,GAAGCTCC,-0.218
23,GTTAAAAA,0.369
24,CGGAGGGC,-0.293
25,GATATGTA,0.345

row,Sequence,PBM E-score
1,AGATACAT,0.388
2,AAAACGTT,0.0264
3,CGAAGAAG,-0.0393
4,ATATGTAC,0.337
5,ACTTAACT,0.159
6,ACCGTAGT,-0.225
7,ACTACAAG,0.267
8,ACTAACAA,0.253
9,ACATACAC,0.404
10,CCATGACA,0.0453
11,CGAGAAAG,-0.0529
12,ACTTTGAC,0.231
13,ACACGATC,0.426
14,CCACGGTA,-0.0423
15,ATGTATAG,0.362
16,CACATGCG,0.141
17,AGCGGGGA,-0.24
18,ATGTTAAG,0.445
19,CACACAGA,0.221
20,ACGTTGCG,0.0728
21,CTTAAACA,0.128
22,CATTTACC,0.144
23,CTCATGTC,0.295
24,ACACGTCT,0.368
25,CTTTTATA,0.0262

row,Sequence,PBM E-score
1,AGAGAATG,-0.0972
2,ACGCCCGG,-0.193
3,CTTCAATA,0.173
4,ACATGATG,0.348
5,AAGTGCTG,0.107
6,CCAGGTAC,-0.122
7,GGAATACA,0.431
8,AATCCGGT,-0.0356
9,AGGATATG,-0.0728
10,ACCGTGAT,-0.0701
11,CCATTACA,0.435
12,CATTACAA,0.411
13,CGATGTGA,0.105
14,GTATACAC,0.416
15,CGTAAAAA,0.345
16,TCTACAGA,0.133
17,AGTGTACA,0.301
18,ACATGCGT,0.399
19,CCATGATC,-0.128
20,CCCTACAC,0.247
21,CGCGTTAC,0.212
22,ATCATGGG,-0.0934
23,AACTACAA,0.242
24,ATAGAACA,0.164
25,AGCACCCA,-0.176

row,Sequence,PBM E-score
1,GTACACGA,0.425
2,TAATGTCA,0.155
3,ATTCACCA,0.0468
4,CCATTAAG,-0.0773
5,ATGGCATA,-0.0529
6,AATACAAA,0.363
7,AAACAACA,0.367
8,AAATGCTG,0.229
9,TGATGCAA,0.0282
10,AGCACTGC,-0.17
11,GGTTTATA,0.101
12,AATATGTC,0.167
13,GATTCCAA,-0.0677
14,GATTACCC,0.109
15,CGTTATAA,0.222
16,AACCTAGA,-0.109
17,TTAAACAA,0.274
18,AACATACG,0.363
19,AAGCCCTA,0.0656
20,ACGAAAGA,-0.0344
21,AGTGCAAT,0.00712
22,GATTTAGA,-0.00065
23,AAACATAG,0.291
24,AAGAACTG,-0.178
25,GTGTTGAA,0.398

row,Sequence,PBM E-score
1,CCGCTCTC,-0.296
2,AAGTTGCA,0.109
3,CACACGAA,0.233
4,CATAAACA,0.384
5,ACACAACG,0.377
6,CTACAGAG,0.184
7,ATTGTAAA,0.374
8,GAAAATTC,-0.0326
9,ACTTGGAT,0.0128
10,ACACATAA,0.364
11,ACTACACG,0.454
12,GGTACAAA,0.138
13,ATGTCTTG,0.0125
14,ACCGCTGG,-0.228
15,AACATAAA,0.28
16,ACTTAGGA,-0.0292
17,GGCCATTA,0.0102
18,AAGCGTGG,-0.0995
19,CAGCAGCG,0.0849
20,AATGCTCG,0.0169
21,GCGCAACC,-0.228
22,AATGTATA,0.315
